Measurements as given in PubChem BioAssay (NCATS).
Results filed as inconclusive are left out. Values without a mark were called inactive. Activity calls are given as the source filed them. Calls come from the whole dose curve; as a rule, active = well fitted cell-killing curve with a large enough effect; inconclusive = small, poorly fitted or top-dose-only effect, or effect the other way; inactive = flat fitted curve, though single readings scatter.

The molecules below were run on CAOV3 (assay: Primary qHTS to identify gynecologic anti-cancer compounds using libraries of approved drugs and bioactive compounds (AID 1345084; note: nearly all actives have a fitted effect of over 55% in size)). Settings: Gynecologic cancer cell panel viability, ATPlite luminescence, 48 h; series mostly up to 57.5 µM; activity change, negative = cytotoxicity: at the top concentration.
Excerpt: National Center for Advancing Translational Sciences [NCATS] Assay Overview: Chemotherapeutic drug responses vary from cancer to cancer and from patient to patient. These variations could be caused by a number of factors including patient genomic background, tumor mutations, tumor heterogeneity, and aspects of drug treatment. Chemotherapeutic drug resistance is also a common issue and can lead to ineffective treatment and patient death. Here we have profiled the cell killing effects of thousands of compounds to characterize the responses in three gynecological cancers, identify cancer-selective compounds, and understand the diversity of responses to these compounds from pan-cancer suppressors to single cell line selective compounds. In this assay, we screened a 7,914 compound drug library that included approved drug and bioactive compounds in six ovarian, three cervical, and […] placental cancer cell lines using the ATPlite assay for cell viability. […] The cervical cancer cell lines included HeLa, Ca Ski, and C-33 A. The placental cancer cell lines included JEG-3. HEK 293T cells were used as the control cell line to determine the selectivity index. ATPlite is a luminescence based assay reliant on the conversion of a luciferase substrate to light in the presence of ATP. As a cytotoxic compound will suppress growth and decrease the number of cells, the concentration of ATP will decrease, and less light signal will be detected in the well.
Assay Protocol Summary: 1,000 cells in 4 uL of media were dispensed into white, solid bottom 1536-well plates using a Multidrop Combi (Thermo Scientific). The Assay plates were incubated for 16 hours at 37 C with 5% CO2 in assay plates, followed by the addition of 23 nL of DMSO or drug dissolved in DMSO. Each compound was assayed in five concentrations (0.092, 0.46, 2.3, 11.5, and 57.5 uM), using the automated Wako 1536 Pin Tool workstation and incubated at 37 C with 5% CO2 48 hours. 4 uL of ATPlite, the ATP monitoring reagent, was then added to the each well of the assay plates using the Multidrop Combi reagent dispenser followed by incubation for 15 minutes at room temperature. The resulting luminescence was measured using the ViewLux plate reader.
% is set by controls: 0 for no effect and ±100 for the full control effect; potency is the fitted concentration of half-maximal effect.

SMILES	activity change, negative = cytotoxicity	Potency
Cc1ccccc1-n1c(Cn2cnc3c(N)ncnc32)nc2cccc(C)c2c1=O	-1.67%	–
O=C(N[C@@H](COc1ccc2[nH]c(=O)[nH]c2c1)c1ccccc1)c1cccn(Cc2ccc(F)c(F)c2)c1=O	-43.2%	–
O=S(=O)(c1ccc(Cl)cc1)c1ccc(Cl)cc1	-14.9% [at 116 µM]	–
CC(C)NCC(O)c1ccc([N+](=O)[O-])cc1 (stereo not given)	5.04%	–
O=S(=O)(O)C(F)(F)C(F)(F)C(F)(F)C(F)(F)C(F)(F)C(F)(F)C(F)(F)C(F)(F)F	24.4% [at 116 µM]	–
CN[C@@H](C)[C@H](O)c1ccccc1	-9.31%	–
O=[N+]([O-])c1c(Cl)c(Cl)cc(Cl)c1Cl	-1.14% [at 116 µM]	–
CC(=O)NCCc1c[nH]c2ccccc12	15.9%	–
CCOP(=O)(NC(C)C)Oc1ccc(SC)c(C)c1 (stereo not given)	6.48% [at 116 µM]	–
Nc1ccc(N=Nc2ccccc2)cc1	–	35.5 µM (active)
Nc1ccc([N+](=O)[O-])cc1	4.9% [at 116 µM]	–
COc1ccc(N(C(=O)Oc2c(C)cccc2C)c2ccnc(Nc3ccc(N4CCN(C)CC4)cc3)n2)c(OC)c1	0.235%	–
COCCOCCO	0% [at 116 µM]	–
CC(O)CN1CCN(CC(=O)[O-])CCN(CC(=O)[O-])CCN(CC(=O)[O-])CC1.[Gd+3] (stereo not given)	3.01%	–
CCCCOC(=O)c1ccccc1C(=O)OCc1ccccc1	2.82% [at 116 µM]	–
O=C(Oc1ccc([N+](=O)[O-])cc1)N1CCN(Cc2cccc(Oc3ccccc3)c2)CC1	1.27%	–
O=C(NCC1CCOCC1)c1cnc(Nc2ccc(Cl)cc2Cl)nc1C(F)(F)F	-1.47%	–
COC(C)(C)CCCC(C)C/C=C/C(C)=C/C(=O)OC(C)C (stereo not given)	-0.0184%	–
Nc1c(Cl)c(Cl)c(Cl)c(Cl)c1Cl	15.2% [at 116 µM]	–
Nc1ccc(Cl)cc1	1.81% [at 116 µM]	–

SMILES	activity change, negative = cytotoxicity	Potency
CC(C)(C)C(O)C(Oc1ccc(Cl)cc1)n1cncn1 (stereo not given)	-0.323% [at 116 µM]	–
CN1CCN(c2ccc([N+](=O)[O-])c3no[n+]([O-])c23)CC1	-20.2%	–
CC(N[C@H]1C[C@H]1c1ccccc1)c1ccc2c(c1)OCCO2 (stereo not given in full)	9.41%	–
CC[N+]1(CCOC(=O)C(O)(c2ccccc2)c2ccccc2)CCCCC1	24.6%	–
O=S(=O)(O)C(F)(F)C(F)(F)C(F)(F)C(F)(F)F	-3.59% [at 116 µM]	–
Nc1ccc(Sc2ccc(N)cc2)cc1	-17% [at 116 µM]	–
CC(C)(C)NC[C@H](O)c1ccc(O)cc1Cl	35.3%	–
Cc1[nH]nc2ccc(-c3cncc(OC[C@@H](N)Cc4c[nH]c5ccccc45)c3)cc12	–	1.12 µM (active)
CCC(=O)O[C@@H]1C=C2CCC3C(CCC4(C)C3CC[C@@H]4OC(=O)CC)C2CC1 (stereo not given in full)	7.39%	–
CCCCCCCCCCCCCCCC[N+](C)(C)C	–	8.91 µM (active)
O=[N+]([O-])/N=C1\NCCN1Cc1ccc(Cl)nc1	2.37%	–
COC1=C[C@@H]2[C@@H]3Cc4ccc(OC)c(O)c4[C@]2(CCN3C)CC1=O	8.41%	–
S=C(NC1CCCCC1)N1CCC(c2cnc[nH]2)CC1	7.63%	–
CC(=O)[O][Hg][c]1ccccc1	–	3.55 µM (active)
C=CC(=O)NCNC(=O)C=C	18% [at 116 µM]	–
O=C(N[C@H]1CN2CCC1CC2)c1ccc(Cl)cc1	19%	–
O=C(Oc1ccc([N+](=O)[O-])cc1)N1CCC(C(O)(c2ccc3c(c2)OCO3)c2ccc3c(c2)OCO3)CC1	-6.27%	–
CCOC(=O)Nc1ccc(NCc2ccc(F)cc2)cc1N	4.2%	–
O=[N+]([O-])c1c2ccccc2cc2ccccc12	0% [at 116 µM]	–
Nc1ccc(Cl)cc1N	-12% [at 116 µM]	–
